# Source: PubChem BioAssay AID1159580 (chemical genetic matrix, 2015)
# The campaign covered roughly 5,500 compounds. About 2,000 (36%) were called active. Roughly 18% stayed inconclusive and do not appear here. Some of the results follow. Unmarked numbers belong to inactive results. Cut-off read from the data, not from the text of the source: active = normalized growth mostly below about 0.91 (no sharp cut-off); inconclusive = no clear call, values can overlap the other calls; inactive = mostly above about 0.92.
# Experiment: chemical genetic growth profiling, strain panel (AID 1159580);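 note: tested at 20 µM; growth read once vehicle control cultures reached saturation at 30 °C; 1 = growth at the plate median or of vehicle wells; lower values mean less growth of the strain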
# Settings: S. cerevisiae deletion strains, growth OD
# [1] = locus YDL101C, strain DUN1, stronger effect = lower value
# [2] = locus YHR030C, strain SLT2, stronger effect = lower value
smiles,measurement,setting,value
Cc1onc(-c2ccc(Cl)cc2)c1-c1ccnn1C(=O)NC(C)C,normalized growth,"locus YAL013W, strain DEP1, stronger effect = lower value",0.966
same,normalized growth,"locus YBR229C, strain ROT2, stronger effect = lower value",0.932
same,normalized growth,"locus YCL061C, strain MRC1, stronger effect = lower value",0.963
same,normalized growth,[1],0.974
same,normalized growth,"locus YDR150W, strain NUM1, stronger effect = lower value",0.96
same,normalized growth,"locus YEL061C, strain CIN8, stronger effect = lower value",0.94
same,normalized growth,"locus YGR078C, strain PAC10, stronger effect = lower value",0.92 (active)
same,normalized growth,[2],0.918
same,normalized growth,"locus YHR087W, strain rtc3, stronger effect = lower value",0.906 (active)
same,normalized growth,"locus YJR043C, strain POL32, stronger effect = lower value",0.949
same,normalized growth,"locus YJR075W, strain HOC1, stronger effect = lower value",0.73 (active)
same,normalized growth,"locus YKL190W, strain CNB1, stronger effect = lower value",0.906 (active)
same,normalized growth,"locus YLR039C, strain RIC1, stronger effect = lower value",0.989
same,normalized growth,"locus YLR058C, strain SHM2 (second series), stronger effect = lower value",0.92 (active)
same,normalized growth,"locus YLR085C, strain ARP6, stronger effect = lower value",0.591 (active)
same,normalized growth,"locus YLR262C, strain YPT6, stronger effect = lower value",1.02
same,normalized growth,"locus YML094W, strain GIM5, stronger effect = lower value",0.964
same,normalized growth,"locus YMR219W, strain ESC1, stronger effect = lower value",0.933 (active)
same,normalized growth,"locus YMR263W, strain SAP30, stronger effect = lower value",0.951
same,normalized growth,"locus YNL153C, strain GIM3, stronger effect = lower value",0.964
same,normalized growth,"locus YNL298W, strain CLA4 (second series), stronger effect = lower value",0.836 (active)
same,normalized growth,"locus YNL322C, strain KRE1, stronger effect = lower value",0.921 (active)
same,normalized growth,"locus YNR030W, strain Alg12, stronger effect = lower value",0.804 (active)
same,normalized growth,"locus YPL055C, strain LGE1, stronger effect = lower value",0.835
same,normalized growth,"locus YPL241C, strain CIN2, stronger effect = lower value",0.789 (active)
same,normalized growth,"locus YPR135W, strain CTF4, stronger effect = lower value",0.71
Cc1cc(Cl)ccc1NNC(=O)c1sccc1Br,normalized growth,"locus YAR019C, strain CDC15, stronger effect = lower value",0.928
same,normalized growth,"locus YBL105C, strain PKC1, stronger effect = lower value",0.925
same,normalized growth,"locus YBR135W, strain CKS1, stronger effect = lower value",0.927
same,normalized growth,"locus YBR136W, strain MEC1, stronger effect = lower value",0.921
same,normalized growth,"locus YBR160W, strain CDC28, stronger effect = lower value",0.918
same,normalized growth,"locus YDL017W, strain CDC7, stronger effect = lower value",0.928
same,normalized growth,"locus YDL028C, strain MPS1, stronger effect = lower value",0.929
same,normalized growth,[1],0.917
same,normalized growth,"locus YDL108W, strain KIN28, stronger effect = lower value",0.932
same,normalized growth,"locus YDL132W, strain cdc53, stronger effect = lower value",0.918
same,normalized growth,"locus YDL214C, strain PRR2, stronger effect = lower value",0.872
same,normalized growth,"locus YDR052C, strain DBF4, stronger effect = lower value",0.931
same,normalized growth,"locus YDR054C, strain cdc34, stronger effect = lower value",0.908
same,normalized growth,"locus YDR226W, strain ADK1, stronger effect = lower value",0.922
same,normalized growth,"locus YDR477W, strain SNF1, stronger effect = lower value",0.871
same,normalized growth,"locus YER123W, strain YCK3, stronger effect = lower value",0.81
same,normalized growth,"locus YER133W, strain GLC7, stronger effect = lower value",0.851
same,normalized growth,"locus YFL009W, strain cdc4, stronger effect = lower value",0.925
same,normalized growth,"locus YFL029C, strain CAK1, stronger effect = lower value",0.921
same,normalized growth,"locus YFR003C, strain YPI1, stronger effect = lower value",0.924
same,normalized growth,"locus YFR019W, strain FAB1, stronger effect = lower value",0.895
same,normalized growth,"locus YFR028C, strain CDC14, stronger effect = lower value",0.924
same,normalized growth,"locus YGR040W, strain KSS1, stronger effect = lower value",0.844
same,normalized growth,"locus YGR052W, strain FMP48, stronger effect = lower value",0.908
same,normalized growth,"locus YGR092W, strain DBF2, stronger effect = lower value",0.784
same,normalized growth,[2],0.489 (active)
same,normalized growth,"locus YHR079C, strain IRE1, stronger effect = lower value",0.862
same,normalized growth,"locus YHR082C, strain KSP1, stronger effect = lower value",0.879
same,normalized growth,"locus YHR205W, strain SCH9, stronger effect = lower value",0.844
same,normalized growth,"locus YIL147C, strain SLN1, stronger effect = lower value",0.928
same,normalized growth,"locus YJL095W, strain BCK1, stronger effect = lower value",0.714
same,normalized growth,"locus YJL128C, strain PBS2, stronger effect = lower value",0.895
same,normalized growth,"locus YJL157C, strain FAR1, stronger effect = lower value",0.85
same,normalized growth,"locus YJR016C, strain ILV3, stronger effect = lower value",0.935
same,normalized growth,"locus YJR066W, strain TOR1 (second series), stronger effect = lower value",0.862
same,normalized growth,"locus YJR066W, strain TOR1, stronger effect = lower value",0.886
same,normalized growth,"locus YKL048C, strain ELM1, stronger effect = lower value",0.896
same,normalized growth,"locus YKL067W, strain YNK1, stronger effect = lower value",0.873
same,normalized growth,"locus YKL101W, strain HSL1, stronger effect = lower value",0.872
same,normalized growth,"locus YKL193C, strain SDS22, stronger effect = lower value",0.92
same,normalized growth,"locus YKL203C, strain TOR2, stronger effect = lower value",0.921
same,normalized growth,"locus YLR113W, strain HOG1, stronger effect = lower value",0.715 (active)
same,normalized growth,"locus YLR133W, strain CKI1, stronger effect = lower value",0.849
same,normalized growth,"locus YLR403W, strain SFP1, stronger effect = lower value",0.838
same,normalized growth,"locus YML070W, strain DAK1, stronger effect = lower value",0.842
same,normalized growth,"locus YMR001C, strain CDC5, stronger effect = lower value",0.918
same,normalized growth,"locus YMR205C, strain PFK2 (second series), stronger effect = lower value",0.87
same,normalized growth,"locus YMR277W, strain FCP1, stronger effect = lower value",0.921
same,normalized growth,"locus YNL006W, strain LST8, stronger effect = lower value",0.925
same,normalized growth,"locus YNL020C, strain ARK1, stronger effect = lower value",0.862
same,normalized growth,"locus YNL161W, strain CBK1, stronger effect = lower value",0.923
same,normalized growth,"locus YNL183C, strain NPR1, stronger effect = lower value",0.851
same,normalized growth,"locus YNL207W, strain RIO2, stronger effect = lower value",0.906
same,normalized growth,"locus YNL222W, strain SSU72, stronger effect = lower value",0.925
same,normalized growth,"locus YNL307C, strain MCK1 (second series), stronger effect = lower value",0.785
same,normalized growth,"locus YOL078W, strain AVO1, stronger effect = lower value",0.916
same,normalized growth,"locus YOL136C, strain PFK27, stronger effect = lower value",0.825
same,normalized growth,"locus YOR061W, strain CKA2, stronger effect = lower value",0.868
same,normalized growth,"locus YOR119C, strain RIO1, stronger effect = lower value",0.92
same,normalized growth,"locus YOR231W, strain MKK1, stronger effect = lower value",0.824
same,normalized growth,"locus YOR329C, strain SCD5, stronger effect = lower value",0.913
same,normalized growth,"locus YPL031C, strain PHO85, stronger effect = lower value",0.867
same,normalized growth,"locus YPL153C, strain RAD53, stronger effect = lower value",0.855
same,normalized growth,"locus YPL204W, strain HRR25, stronger effect = lower value",0.838
same,normalized growth,"locus YPL209C, strain IPL1, stronger effect = lower value",0.911
same,normalized growth,"locus YPL256C, strain CLN2, stronger effect = lower value",0.793 (active)
same,normalized growth,"locus YPR025C, strain CCL1, stronger effect = lower value",0.925
same,normalized growth,"locus YPR106W, strain ISR1, stronger effect = lower value",0.912
same,normalized growth,"locus YPR111W, strain DBF20, stronger effect = lower value",0.919
same,normalized growth,"strain NNK1, stronger effect = lower value",0.915
same,normalized growth,"strain TSCII, stronger effect = lower value",0.92
